According to PubChem BioAssay AID1159580 (chemical genetic matrix, 2015):
Among all 5,500 compounds or so, about 2,000 (36%) were called active. About 18% were inconclusive and are not listed. Cut-off read from the data, not from the text of the source: active = normalized growth mostly below about 0.91 (no sharp cut-off); inconclusive = no clear call, values can overlap the other calls; inactive = mostly above about 0.92. The list shows a part of the results.

Test: chemical genetic growth profiling, strain panel (AID 1159580);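 note: tested at 20 µM; growth read once vehicle control cultures reached saturation at 30 °C; 1 = growth at the plate median or of vehicle wells; lower values mean less growth of the strain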
Details: S. cerevisiae deletion strains, growth OD

Measured: normalized growth

CCCCOC(=O)NS(=O)(=O)c1sc(CC(C)C)cc1-c1ccc(Cn2c(CC)nc3c(C)cc(C)nc32)cc1
inactive: locus YAL013W, strain DEP1, stronger effect = lower value 1 | locus YAL040C, strain CLN3, stronger effect = lower value 1.01 | locus YCL061C, strain MRC1 (second series), stronger effect = lower value 0.999 | locus YDR150W, strain NUM1, stronger effect = lower value 1.01 | locus YDR363W, strain ESC2, stronger effect = lower value 0.988 | locus YER002W, strain NOP16, stronger effect = lower value 0.997 | locus YJR075W, strain HOC1, stronger effect = lower value 0.999 | locus YNL128W, strain TEP1, stronger effect = lower value 1 | locus YNL153C, strain GIM3, stronger effect = lower value 0.923 | locus YNL175C, strain NOP13, stronger effect = lower value 1 | locus YNL197C, strain WHI3, stronger effect = lower value 1 | locus YNL224C, strain SQS1, stronger effect = lower value 0.98 | locus YOR083W, strain WHI5 (second series), stronger effect = lower value 0.919
